High-throughput results as filed in PubChem.
A selection: hits, their analogues and other compounds. The true share with any hit is near 2.2%.
Myeloid diff MLP = induction of myeloid progenitor differentiation, primary screen, cell-based, flow cytometry, MLPCN library | ER-HoxA9 myeloid progenitors, lysozyme-GFP differentiation | calls only at 10 µM | hit rate 1% among 360,000 | AID 624256, 2012;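 active = normalized GFP-positive differentiation at or above the plate's own cutoff, the solvent-only control mean plus 3 SD; inconclusive = no clear call, values can overlap the other calls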;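 note: cells exposed to compound for four days before flow analysis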
beta cell repl = inducers of MIN6 beta-cell proliferation, primary screen, ATP luminescence, uHTS; MIN6 cells proliferation, ATPlite luminescence, 48 h; cells starved in 0.2% serum; 100% = growth in 10% serum; proliferation, % at 10 µM; hit rate 0.29% among 330,000; AID 2380, 2010;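 active = compounds whose signal lies at least 3.5 SD above the mean of all wells on their plate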
ABCB6 inh 2 = ABCB6 transporter inhibitors, primary screen, K562-ABCB6 cells, flow cytometry, MLPCN library. K562-ABCB6 porphyrin accumulation, 1 h; active compounds read low. fluorescence ratio to DMSO, % at 10 µM. ATP-binding cassette sub-family B member 6 (Homo sapiens), Q9NP58. hit rate 0.19% among 360,000;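 active = fluorescence ratio to DMSO below 75%, the collection mean minus 3 SD; inconclusive = too few cells collected in the well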;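 note: signal is porphyrin accumulated inside mitochondria; lower ratio means ABCB6 inhibition with less porphyrin fluorescence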
Target sequence (Q9NP58 whole entry, looked up): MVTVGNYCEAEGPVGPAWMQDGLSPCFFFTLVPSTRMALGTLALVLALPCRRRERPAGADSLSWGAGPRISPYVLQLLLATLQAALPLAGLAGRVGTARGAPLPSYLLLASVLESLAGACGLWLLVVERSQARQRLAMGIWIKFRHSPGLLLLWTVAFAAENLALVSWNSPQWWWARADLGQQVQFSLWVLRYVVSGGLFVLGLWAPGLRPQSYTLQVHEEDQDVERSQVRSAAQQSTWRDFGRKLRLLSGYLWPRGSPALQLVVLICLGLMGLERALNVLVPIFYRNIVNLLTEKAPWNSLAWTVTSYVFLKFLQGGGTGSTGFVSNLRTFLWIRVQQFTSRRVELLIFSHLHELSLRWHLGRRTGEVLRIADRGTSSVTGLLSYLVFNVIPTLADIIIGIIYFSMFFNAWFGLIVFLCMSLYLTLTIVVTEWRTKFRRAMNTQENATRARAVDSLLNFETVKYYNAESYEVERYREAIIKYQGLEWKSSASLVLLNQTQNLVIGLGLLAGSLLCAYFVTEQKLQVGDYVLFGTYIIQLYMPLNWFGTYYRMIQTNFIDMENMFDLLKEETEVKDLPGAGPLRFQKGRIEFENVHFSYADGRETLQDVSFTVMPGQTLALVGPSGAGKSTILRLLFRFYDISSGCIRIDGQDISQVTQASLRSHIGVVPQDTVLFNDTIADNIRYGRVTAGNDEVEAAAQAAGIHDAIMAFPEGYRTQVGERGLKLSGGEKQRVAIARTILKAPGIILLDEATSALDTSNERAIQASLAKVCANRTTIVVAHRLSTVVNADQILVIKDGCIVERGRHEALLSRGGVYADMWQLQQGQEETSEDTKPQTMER
hiPSC survival = enhancers of single-cell hiPSC survival, primary screen, ATPlite luminescence; 100% = ROCK inhibitor wells, 0% = DMSO; survival enhancement, % at 20 µM; hit rate 0.044% among 360,000; AID 602274, 2012; in the data active = survival enhancement above about 18%;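 note: cells exposed to compounds for 16 hours before the ATP read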
Cardio protect = cardioprotection against H2O2-induced cell death, primary screen, uHTS, H9c2 cells, ATPLite luminescence; H9c2 cardiomyocytes, H2O2 injury protection, 2 h; protection from H2O2 cell death, % at 20 µM; hit rate 0.63% among 360,000;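 active = compounds giving at least 50% protection of heart cells from peroxide-induced death in the single-dose screen, raw or plate-pattern-corrected value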
Large screens that a line does not name were inactive.

CCCSC1C(C)=C(C)C(=O)N1Cc1ccccc1 (centres undefined)	none
CCOc1cc(C2NC(=O)c3ccccc3O2)ccc1OC (centres undefined)	none
COc1ccc(C(=O)N/N=C/c2ccc(OC)c(COc3ccccc3)c2)cc1	none
COc1ccc(CC(=O)N2CCN(C(=O)Cc3ccc(OC)cc3)CC2)cc1	none
CCCCn1c(=NC(=O)c2cccnc2)c(C#N)cc2c(=O)n3cccc(C)c3nc21	Cardio protect 54
c1coc(-c2nnc3sc(-c4cccs4)nn23)c1	Cardio protect 53
COc1ccc(Cl)cc1-c1nc(N)nc(N(C)C)n1	none
CCOC(=O)c1c(C)[nH]c(C(=O)N/N=C/c2ccc(Br)cc2)c1C	Myeloid diff MLP inconclusive, ABCB6 inh 2 74
COCCn1nnnc1C(C(C)C)N(Cc1cccnc1)Cc1cc2cc(OC)ccc2[nH]c1=O (centres undefined)	Cardio protect 61
COc1cc(C2NC(=O)c3ccccc3O2)ccc1OC(C)C (centres undefined)	Myeloid diff MLP active
CC(=O)Nc1ccc(S(=O)(=O)NCCSCc2cccc(Cl)c2)cc1	Myeloid diff MLP active
CC1(C)Cc2c(c(N3CCOCC3)nc3sc(-c4ccc(C(=O)O)o4)c(N)c23)CO1	Myeloid diff MLP active
CCOc1ccc(NC(=O)C2CCCN(S(=O)(=O)c3ccc(-n4cnnn4)cc3)C2)cc1 (centres undefined)	none
Cc1nc2oc3ccc(F)cc3c(=O)c2cc1C(=O)O	none
Cc1cc2c(cc1S(=O)(=O)NCc1ccccc1)NC(=O)CO2	none
COc1cc(C)c(C(=O)CC(=O)c2c(C)cc(OC)cc2C)c(C)c1	Myeloid diff MLP active
CC(C)Oc1ccccc1OCCCOc1cccc2cccnc12	none
CC1=C(C(=O)Nc2ccccc2)C(c2ccc(C)o2)n2c(s/c(=C\c3ccco3)c2=O)=N1 (centres undefined)	Myeloid diff MLP active
CC(C)(C)OC(=O)CNC(=O)c1[nH]cnc1C(=O)NCC(=O)OCc1ccccc1	Myeloid diff MLP inconclusive, Cardio protect 105
O=C1c2cccc3c(N4CCCCC4)ccc(c23)C(=O)N1c1ccccc1O	Myeloid diff MLP active
COc1cccc(NC(=O)C(=O)N2CCOCC2)c1	Myeloid diff MLP active
Cc1c(NC(=O)C(C)Sc2ccc3ccccc3n2)c(=O)n(-c2ccccc2)n1C (centres undefined)	none
O=[N+]([O-])c1ccccc1C=NNc1ccccc1	none (no result: beta cell repl)
Nc1ccc2nc3c(=O)n(CCc4ccccc4)c(=O)[nH]c3nc2c1	Myeloid diff MLP active
CCN1CCN(C(=O)Cn2nc(-c3ccc(Cl)cc3)ccc2=O)CC1	none
COc1ccc(-c2cc(C(=O)OCC(=O)Nc3ccc4c(c3)OCO4)c3ccccc3n2)cc1	none
CCOC(=O)Cc1csc(SCC(=O)c2c(N)n(CC(C)C)c(=O)n(C)c2=O)n1	none
CC(/C=C/c1ccccc1)=N/NC(=O)c1cc([N+](=O)[O-])cc([N+](=O)[O-])c1	Cardio protect 65 (no result: beta cell repl)
CN(NS(=O)(=O)c1ccc(Br)cc1)c1nc(C(F)(F)F)nc2ccccc12	none
CN(C)c1ccc(C(C(=O)NCC2CCCO2)N(Cc2ccccc2)C(=O)c2snc(C(N)=O)c2N)cc1 (centres undefined)	beta cell repl 8.8, Cardio protect 51.4 (no result: Myeloid diff MLP)
Cc1ccc(OCc2nnc(SCc3ccc(C#N)cc3)n2-c2ccc(C)cc2)cc1	none
CC(C)(C)NC(=O)Cn1nnc(-c2ccccc2NC(=O)c2cnccn2)n1	hiPSC survival 22
CSc1nc(C)c(C(=O)C[n+]2ccccc2C)cc1C#N	none
COc1ccc(NC(=O)Cn2c(C)csc2=O)c(OC)c1	none
CCOC(=O)c1cccc(S(=O)(=O)N2CCOCC2)c1	none
CCOC(=O)c1c(NC(=O)CSc2nc3ccccc3o2)sc(C)c1C	none
Cc1nn2c(COc3ccc(NC(=O)c4ccccc4Cl)cc3)nnc2c2ccccc12	Myeloid diff MLP active
COc1ccc(Cc2nc3ccccc3n2CC(=O)N/N=C/c2ccc(C)cc2O)cc1OC	Cardio protect 52
CCOc1cccc(-c2nn3c(-c4ccco4)nnc3s2)c1	Cardio protect 64
O=C(NCCN1CCOCC1)c1cc2sccc2n1Cc1ccc(Cl)cc1	Myeloid diff MLP active
CCCn1c(N)c(N(CCOC)C(=O)c2ccc(Cl)c([N+](=O)[O-])c2)c(=O)[nH]c1=O	none
CCCn1nc(C(=O)Nc2nc(-c3ccccn3)cs2)c2ccccc2c1=O	Myeloid diff MLP active, Cardio protect 86
C=CCn1cnc2c(c1=O)c1nc3ccccc3nc1n2/N=C/c1ccccn1	Myeloid diff MLP inconclusive, Cardio protect 98 (no result: beta cell repl)
CC(C)=CCc1c(O)ccc2c1OC(c1ccc(O)c(O)c1)CC2=O (centres undefined)	Cardio protect 53.9
CSc1nsc(/C=C/Nc2ccc(F)cc2)c1C#N	Myeloid diff MLP active
COc1ccc(-c2cc(C(F)F)n3ncc(C(=O)N4CCN(C(=O)c5ccco5)CC4)c3n2)cc1	Myeloid diff MLP active
CC1(C)CC(=O)C2=C(C1)N(CCN1CCOCC1)C1=C(C(=O)CC(C)(C)C1)C2c1ccc(Cl)cc1	Cardio protect 52
NC(=O)c1sc2nc(-c3ccccc3)ccc2c1N	Myeloid diff MLP active
N#CCC(=O)Nc1ccc(C(=O)OCC(=O)C23CC4CC(CC(C4)C2)C3)cc1	Myeloid diff MLP active
Cn1cc(C(=O)c2ccc(Cl)cc2Cl)cc1C(=O)N/N=C(\N)COc1ccc(Cl)cc1Cl	Cardio protect 86
CC1(C)CC(N2CCN(CCO)CC2)=CC(=S)N1	Myeloid diff MLP active
CN(C)c1ccc(-c2cc(O)c3ncccc3c2)cc1	Myeloid diff MLP inconclusive
Cc1ccc2c(C)nc(Nc3nc(CSc4nnc(C)s4)cc(=O)[nH]3)nc2c1	none
COc1ccc(/C=N/NC(=O)c2cccnc2)cc1CN1CCc2ccccc2C1	Cardio protect 69
N#Cc1c(-c2ccccc2)cc(-c2ccccc2)[nH]c1=O	none
CCn1cc(C(=O)NCc2ccco2)c(=O)c2cc(S(=O)(=O)N3CC(C)CC(C)C3)ccc21 (centres undefined)	Myeloid diff MLP active
Cn1cc(C(=O)c2ccc(Cl)cc2Cl)cc1C(=O)N/N=C(\N)COc1ccccc1	none
Cc1ccnc(NC(=O)CCC(=O)N(CC(=O)NCc2ccccc2)Cc2ccc(F)cc2)c1	Myeloid diff MLP active
O=C1C=CN(C2OC(CO)C(O)C2O)C(=O)C1 (centres undefined)	Myeloid diff MLP active (no result: beta cell repl)
Cn1cc(C(=O)c2ccc(Cl)cc2Cl)cc1C(=O)N/N=C(\N)COc1ccc(Cl)cc1	Cardio protect 96
O=C1CC(c2ccc(O)c(O)c2)Oc2c1ccc(O)c2O (centres undefined)	none
O=C(Cc1ccccc1[N+](=O)[O-])NCCC1=CCCCC1	Myeloid diff MLP active
COc1ccc(C2Nc3ccccc3C(=O)N2NS(C)(=O)=O)c(OC)c1 (centres undefined)	none
O=C1/C(=C\c2ccccc2)SC(=S)N1CCC(=O)N1CCCCC1CCO (centres undefined)	Myeloid diff MLP inconclusive
